Rows were chosen to be rich in hits. Some 2.9% of all compounds tested hit in one or more screens of this group.
MEKK2 WT-MEK5: modulators of MEK5 binding to wildtype MEKK2, primary screen, biochemical, multiplex bead flow cytometry, Alexa488-MEK5; binding response (% of control), % at 10 µM; 290,000 tested, 1.1% active; AID 1531, 2009; Alexa488-MEK5 binding to MEKK2 WT; actives lie on both sides; Mitogen-activated protein kinase kinase kinase 2 (Homo sapiens), Q9Y2U5; in the data active = binding response below about 67% or above about 130%; inconclusive = no clear call, values can overlap the other calls; inactive = in between
dFosB act: activators of delta FosB homodimer, primary screen, biochemical, fluorescence polarization, TAMRA-CDK5 oligo, single point; purified delta FosB; percent of positive-control signal above neutral wells; 340,000 tested, 0.99% active; Protein FosB (Mus musculus), P13346; AID 493131, 2011; activation, % at 25 µM;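 active = mean activation above about 17%, with every replicate also reaching it, limit read from the data, passing the limit was not always enough; inconclusive = only one of the two conditions met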
DNA FID counter: compounds displacing fluorescent DNA intercalator, primary screen, artefact control for HCV NS3 helicase inhibitor project, biochemical, FID fluorescence. DNA fluorescent intercalator displacement. inhibition, % at 7.9 µM. 290,000 tested, 0.17% active; in the data active = inhibition above about 37%;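 also: higher means more ethidium bromide displaced from hairpin DNA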
MEKK2 mut-MEK5: MEK5 binding signal on mutant MEKK2 PB1, primary screen, biochemical, multiplex bead flow cytometry, Alexa488-MEK5; Alexa488-MEK5 binding to MEKK2 mutant; percent response, % at 10 µM; 290,000 tested, 0.35% active; in the data active = percent response above about 24%, passing the limit was not always enough
MEKK3 PB1 HTS: modulators of MEKK3-MEK5 PB1 binding, primary screen, biochemical, wildtype MEKK3, multiplex bead flow cytometry, Alexa488-MEK5 | 290,000 tested, 1.4% active | bead-based flow cytometry, Alexa488-MEK5 binding to MEKK3; actives lie on both sides; 0 = blocked by unlabeled MEK5, 100 = vehicle | Mitogen-activated protein kinase kinase kinase 3 (Homo sapiens), Q99759 | binding response (% of control), % at 10 µM | AID 1529, 2009;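 active = binding response more than 3 SD above or below the average of its plate-row segment, actives on both sides; inconclusive = wells at one plate position flagged as instrument error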;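 also: Alexa488 bead fluorescence after subtracting the streptavidin-only scavenger bead signal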
Target sequence (Q99759 whole entry, looked up): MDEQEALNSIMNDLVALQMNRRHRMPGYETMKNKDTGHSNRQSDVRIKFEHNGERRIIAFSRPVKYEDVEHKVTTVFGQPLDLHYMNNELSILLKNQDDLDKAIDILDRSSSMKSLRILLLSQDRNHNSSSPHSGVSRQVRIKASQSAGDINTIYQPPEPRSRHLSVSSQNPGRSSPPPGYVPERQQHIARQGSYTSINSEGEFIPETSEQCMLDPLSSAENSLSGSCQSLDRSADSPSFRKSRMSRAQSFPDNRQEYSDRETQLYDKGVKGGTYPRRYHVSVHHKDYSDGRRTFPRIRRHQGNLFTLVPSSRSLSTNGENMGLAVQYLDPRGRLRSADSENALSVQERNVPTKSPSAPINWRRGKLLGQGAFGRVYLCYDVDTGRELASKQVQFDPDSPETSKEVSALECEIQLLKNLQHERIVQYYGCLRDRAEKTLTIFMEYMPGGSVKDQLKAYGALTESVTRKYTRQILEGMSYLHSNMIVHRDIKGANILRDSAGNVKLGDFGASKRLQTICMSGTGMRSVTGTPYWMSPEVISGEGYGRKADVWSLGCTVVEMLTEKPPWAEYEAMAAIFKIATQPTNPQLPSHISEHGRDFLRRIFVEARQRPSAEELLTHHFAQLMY
Of the large screens only hits and unclear results are named; the others gave an inactive call; [ ] = remark or other dose.

Cc1ccc2c(c1)[C@@H](O)C[C@@H](C)N2N=O	none
CCOc1c(Br)cc(Br)cc1/C=C1\SC(N)=NC1=O	dFosB act 25
COc1cc(/C=C2\SC(=S)N(Nc3ccccc3)C2=O)ccc1O	dFosB act inconclusive
COc1ccc(C(C(=O)NC2CCCCC2)N(C(=O)c2ccco2)c2ccccc2OC)cc1 (stereo unspecified)	none
COc1cccc(C2C3=C(N=c4s/c(=C\c5cccc(O)c5)c(=O)n42)c2ccccc2CC3)c1OC (stereo unspecified)	MEKK3 PB1 HTS 133
O=C(N1CCOCC1)N1CCN(S(=O)(=O)c2ccccc2)C1	none
O=C(Nc1ccc(F)cc1)C1CCCN(S(=O)(=O)c2ccc3[nH]c(=O)ccc3c2)C1 (stereo unspecified)	dFosB act 18
O=C(COc1ccc([N+](=O)[O-])cc1)NC(=O)NC1CCS(=O)(=O)C1 (stereo unspecified)	none (no result: MEKK2 WT-MEK5, DNA FID counter, MEKK2 mut-MEK5, MEKK3 PB1 HTS)
Oc1c(N=Nc2ccccn2)ccc2ccccc12	MEKK2 WT-MEK5 36
Cc1ccc(N=C(NO)c2nonc2N)c(C)c1	none
CCN(CC)CCNC(=O)c1[nH]c2ccc(OCc3ccccc3)cc2c1C	MEKK2 WT-MEK5 184
Cc1cc(Br)cc2cn[nH]c12	MEKK2 WT-MEK5 40
Cc1ccc(N(CC(=O)Nc2ccc3c(c2)OCCO3)S(=O)(=O)c2c(C)noc2C)cc1	none
O=C1C(C2=NC(c3ccccn3)C3C(=O)N(c4ccccc4)C(=O)C23)=C(O)c2ccccc21 (stereo unspecified)	dFosB act 26
O=C1[C@@H]2Cc3c([nH]c4ccccc34)C(c3cccc([N+](=O)[O-])c3)N2C(=O)CN1C1CCN(Cc2ccccc2)CC1 (stereo partly specified)	dFosB act 82.2
CCC(=O)N/N=C/c1ccc(-c2ccc([N+](=O)[O-])cc2)o1	none
CCOc1ccc(C2c3[nH]c4ccccc4c3C[C@H]3C(=O)N(C4CCN(Cc5ccccc5)CC4)CC(=O)N23)cc1OC (stereo partly specified)	dFosB act 34.7
C#CCOCCOCCOCCNc1nc(N2CCN(C(=O)[C@H](C)n3cc(CCCN=C(N)N)nn3)CC2)nc(N2CCN(C(=O)[C@H](C)n3cc(CCCN=C(N)N)nn3)CC2)n1	none
COc1cc2ncnc(NCCCN3CCOCC3)c2cc1OC	DNA FID counter 76.4
Cc1cc(C)c2c(=O)[nH]c(SCC(=O)N(C)C)nc2n1	DNA FID counter 75
Cc1cc2[nH]ncc2cc1NC(N)=S	none
CCOC(=O)c1cnc2c(CC)cccc2c1NCCCN1CCOCC1	DNA FID counter 52
Cc1cc(=O)[nH]c2nnc(-c3ccc(Cl)cc3)n12	none
CCN(CC)CCCNc1nc2cc(OC)c(OC)cc2c2nc(-c3ccccc3)nn12	dFosB act 181, DNA FID counter 50
O=C(CCN1C(=O)c2ccccc2C1=O)CN1CCOCC1	none
Cc1ccc(C)c(NC(=S)NNC(=O)c2sccc2C)c1	none
CCN(CC)CCCNc1nc2cc(OC)c(OC)cc2c2nc(-c3cccnc3)nn12	dFosB act 245
O=C(Nc1ccc(NC(=O)c2ccccn2)cc1)C(=O)Nc1ccc2c(c1)OCCO2	dFosB act 19
COCCNC(=O)CN(C(=O)c1ccc(N2CCCC2)nc1)c1ccc(Cl)cc1	none
NS(=O)(=O)c1ccc(Nc2ccc([N+](=O)[O-])c3nonc23)cc1	none
O=C(Nc1cc(C(F)(F)F)ccc1F)C1CCCC1	none
COc1ccc(NC(C)(C)c2nnnn2-c2c(C)cccc2C)cc1	none
CCOC(=O)CC1C(=O)NCCN1S(=O)(=O)c1ccc(Br)cc1 (stereo unspecified)	none
Nc1nc(SCC(=O)Nc2ccc([N+](=O)[O-])cc2)[nH]c(=O)c1NC(=O)c1ccc(Br)cc1	dFosB act 50.2
CCOC(=O)c1cnc2ccc(OCC)cc2c1NCCCN1CCOCC1	DNA FID counter 55
CCCCC(=O)NC(=S)Nc1nnn(CCC)n1	MEKK3 PB1 HTS 43[inhibitor]
CCCN(CC(=O)Nc1ccc(C(N)=O)cc1)CC(=O)Nc1cc(Cl)ccc1Cl	none
O=C(NCc1ccco1)C1CC(c2ccc(Cl)cc2)=NO1 (stereo unspecified)	none
Cc1ccc(Cl)cc1NC(=O)C[n+]1ccc(Cc2ccc([N+](=O)[O-])cc2)cc1	DNA FID counter 40 (no result: MEKK2 WT-MEK5, MEKK2 mut-MEK5, MEKK3 PB1 HTS)
COc1ccc(CC(=O)Nc2ccc(C(=O)NCC(C)C)cc2)cc1	dFosB act 27.7
Cc1ccc(S(=O)(=O)N2CCN(c3cccc(C)c3)CC2)cc1	none
CN1CCN(CCNC(=O)c2ccc3nc(-c4ccc(F)cc4)c(-c4ccc(F)cc4)nc3c2)CC1	DNA FID counter 47.5
Cc1ccccc1C(=O)c1cccn1CC(=O)NCCCN1CCCCC1	none
O=c1[nH]c(=S)[nH]c(O)c1N=Nc1ccc(-c2ccccc2)cc1[N+](=O)[O-]	MEKK2 WT-MEK5 -4.0 (no result: dFosB act)
O=C(c1ccco1)N1CCN(CC(O)COc2ccc(Br)cc2)CC1 (stereo unspecified)	none
CC[C@H](C)[C@@H](NC(=O)O[C@@H]1C(=O)c2cc(Br)ccc2O[C@H]1c1ccc2c(c1)OCO2)C(=O)OC	MEKK3 PB1 HTS 78[inhibitor] (no result: dFosB act)
CCOc1ccc(/C=N/NC(=O)c2ccccc2Cl)cc1CN1CC2CC(C1)c1cccc(=O)n1C2 (stereo unspecified)	none (no result: MEKK2 WT-MEK5, DNA FID counter, MEKK2 mut-MEK5, MEKK3 PB1 HTS)
CN(Cc1ccc(Br)cc1)CC(O)COc1cccc(Br)c1 (stereo unspecified)	none
COc1ccc(NC(=O)c2c(N)no[n+]2[O-])cc1	dFosB act 21
N=C1S/C(=C\c2cccc3ccccc23)C(=O)N1c1ccc(F)cc1	MEKK3 PB1 HTS 144
NS(=O)(=O)c1cccc(NC(=O)COC(=O)c2ccc(S(=O)(=O)N3CCOCC3)cc2)c1	none (no result: MEKK2 WT-MEK5, DNA FID counter, MEKK2 mut-MEK5, MEKK3 PB1 HTS)
COc1cc2c(cc1OC)C(c1cccc([N+](=O)[O-])c1)N(C(=O)c1ccccc1C(=O)O)CC2 (stereo unspecified)	none
O=C(NC1CCCCC1)N(C1=NCCCCC1)c1ccc(Br)cc1	MEKK2 WT-MEK5 15
C#CCn1c(=NC(=O)c2ccccc2[N+](=O)[O-])sc2cc(S(C)(=O)=O)ccc21	dFosB act 33
O=C(O)CCNc1cc(N2CCN(C(=O)c3ccco3)CC2)c2noc3c2c1C(=O)c1ccccc1-3	MEKK2 WT-MEK5 48.0[inhibitor], MEKK3 PB1 HTS 63.0[inhibitor]
Cc1ccc(Nc2nc(N/N=C\c3ccc4c(c3)OCO4)nc(N3CCOCC3)n2)cc1	dFosB act 60
CCNC(=O)C1CCCN1C(=O)C(CCCN=C(N)N)NC(=O)C(CC(C)C)NC(=O)C(Cc1cn(Cc2ccccc2)cn1)NC(=O)C(Cc1ccc(O)cc1)NC(=O)C(CO)NC(=O)C(Cc1c[nH]c2ccccc12)NC(=O)C(Cc1cnc[nH]1)NC(=O)C1CCC(=O)N1 (stereo unspecified)	DNA FID counter 44 (no result: dFosB act)
COc1ccc(/C=C/C(=O)NC(=S)NNC(=O)c2cnccn2)cc1	dFosB act 17
